The structures appear in SMILES notation.

A short description of the assay: Cell Proliferation Assay against the TMD8 Cell Line (AID 651645).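 Further: cells exposed to compound for 48 h before reading.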 The following applies: TMD8 DLBCL cell line proliferation/viability; at 46.1 µM (top of the series). The source says:
One class of targeted therapeutics showing early clinical success in killing of ABC DLBCL lines are small molecule inhibitors of the Bruton tyrosine kinase (BTK) 11.
Prior to any combination assays, using an NCATS developed oncology compound library called the Mechanism of Interrogation Plate (MIPE), two well studied ABC DLBCL lines (TMD8 and HBL1) were screened using a cell viability assay (CellTiterGlo) and a 12-point titration series for each single agent. These initial experiments offered insight into the concentration range that offered the best coverage of activity and non-activity to assure relevant data is generated. In addition to the viability signature associated with this library, we examined the apoptotic response of each agent versus the TMD8 line as judged by caspase 3/7 activation. Activity was assayed at both 8 and 16 hour time-points to gain an appreciation of which agents induced an apoptotic response in a reasonable timeframe from a therapeutic exposure perspective. MIPE was also assayed for single agent viability in a human mesenchymal stem cell (hMSC) line as a surrogate of each library member's potential therapeutic index.
A total of 500 log growing TMD8 cells are seeded per well in 5 uL of a RPMI with glutamine (or Glutamax), without phenol red plus 5% FBS and 1X Pen/Strep into 1536 -solid white high base tissue culture treated Greiner One Bio Plates (789173-F) using a multidrop combi dispenser and a small sterile cassette. Compounds and controls totaling 23nL per well (negative control DMSO and positive control 9.2 uM Bortezomib-final) are immediately added to the plates using a 1536 head pin tool from Kalypsys. The plates are then covered with stainless steel gasket lids from Kalypsys and incubated for 48 hours at 37C under 95% relative humidity with 5% CO2. After 48 hours, the plates are removed and allowed to reach room temperature before 3 uL of Cell Titer Glo reagent (Promega) is added using an Aurora Flying Reagent Dispenser Bioraptor. The plates are then spun at 1000 rpms to remove bubbles and incubated for 15 minutes at room temperature before read on a ViewLux using a luminescent filter with a 10 second exposure. The relative luciferase units are used to calculated percent activity using DMSO as 100% and Bortezomib as 0%.
On to `NC(=O)Nc1cc(-c2cccc(F)c2)sc1C(=O)N[C@H]1CCCNC1`, for which the viability (% of control) amounted to 5.07%. Consider `CC(C)c1ccccc1Cc1cc(C(=O)Nc2ccc(S(=O)(=O)c3ccccc3C(C)(C)C)cc2)c(O)c(O)c1O`, for which the viability (% of control) turned out to be 9.33%. The same measure for `CC(=O)OCC(=O)[C@@]1(O)[C@H](C)C[C@H]2[C@@H]3C=C(C)C4=Cc5c(cnn5-c5ccccc5)C[C@]4(C)[C@@H]3[C@@H](O)C[C@@]21C`: 3.02%; for `C1=CCOCc2cc(ccc2OCCN2CCCC2)Nc2nccc(n2)-c2cccc(c2)OCC1`: 61.1%. On to `CN(c1ncccc1CNc1nc(Nc2ccc3c(c2)CC(=O)N3)ncc1C(F)(F)F)S(C)(=O)=O`, for which the viability (% of control) is -0.0421%.

Turning to `CN1CCN(c2ccc3nc(-c4c(N)c5c(F)cccc5[nH]c4=O)[nH]c3c2)CC1`, the viability (% of control) was -0.299%. Regarding `O=C(O)c1ccc2c(c1)nc(Nc1cccc(Cl)c1)c1ccncc12`, the viability (% of control) was 0.231%. Regarding `COc1cc2ncnc(Nc3ccc(F)c(Cl)c3)c2cc1NC(=O)C=CCN1CCCCC1`, the viability (% of control) was -0.755%. Regarding `CC1(C)OC2=C(C(=O)c3ccccc3C2=O)[C@H](NCc2ccccc2)[C@H]1O`, the viability (% of control) amounted to 5.62%. The same measure for `COc1cc2nccc(Oc3ccc(NC(=O)C4(C(=O)Nc5ccc(F)cc5)CC4)cc3)c2cc1OC`: 18.7%. Take `Nc1ccccc1NC(=O)c1ccc(CNc2nccc(-c3cccnc3)n2)cc1`: the viability (% of control) stood at 2.31%. Under `CC(C)(C)c1cc(C(C)(C)C)c(NC(=O)c2c[nH]c3ccccc3c2=O)cc1O` stands 5.21%. As to `CCN1CCN(Cc2ccc(-c3cc4c(N[C@H](C)c5ccccc5)ncnc4[nH]3)cc2)CC1`, the viability (% of control) turned out to be 1.56%. Turning to `O=c1[nH]nc(Sc2ncc([N+](=O)[O-])s2)n1-c1ccc2c(c1)OCCO2`, the viability (% of control) came out at 0.996%. For the compound `COc1ccc(CC2SC(=O)NC2=O)cc1C(=O)NCc1ccc(C(F)(F)F)cc1` (stereo not given), the viability (% of control) turned out to be 71.9%. On to `C=C1C(=CC=C2CCCC3(C)[C@@H]([C@H](C)C=CC=CC(O)(CC)CC)CC[C@@H]23)C[C@@H](O)C[C@@H]1O` (stereo not given in full), for which the viability (% of control) came out at 3.4%. Under `CN1CCC(CNc2ccc3ncc(-c4cccc(OC(F)(F)F)c4)n3n2)CC1` stands 4.73%; under `CN(C)CC=CC(=O)Nc1cc2c(Nc3ccc(F)c(Cl)c3)ncnc2cc1O[C@H]1CCOC1`, 0.0294%. `O=C(C=Cc1cccc(S(=O)(=O)Nc2ccccc2)c1)NO`: the viability (% of control) worked out at 1.87%. In the case of `Cc1[nH]nc2ccc(-c3cncc(OC[C@@H](N)Cc4ccccc4)c3)cc12`, the viability (% of control) is -0.774%.

As for `CC(=O)SC[C@@H](C)C(=O)N1CCC[C@H]1C(=O)N[C@@H](Cc1ccccc1)C(=O)O`, the viability (% of control) is 104%. Under `Cc1nc2cnc3ccc(C#Cc4cccnc4)cc3c2n1-c1ccc(C(C)(C)C#N)cc1` stands 0.22%; under `Cc1cn(-c2cc(NC(=O)c3ccc(C)c(Nc4nccc(-c5cccnc5)n4)c3)cc(C(F)(F)F)c2)cn1`, 17.5%. `Nc1nccc(Oc2ccc(NC(=O)c3c[nH]cc(-c4ccc(F)cc4)c3=O)cc2F)c1Cl`: the viability (% of control) came to 4.79%. As to `COc1cc(OC2CCN(C)CC2)ccc1Nc1ncc2c(n1)n(C1CCCC1)c(=O)n2C`, the viability (% of control) was determined as 56.7%. Regarding `Cc1ccc(C(N)=O)cc1Nc1nccc(-c2cn(C(C)C)c3cnccc23)n1`, the viability (% of control) came out at 5.31%. Take `CC(NCc1ccc2c(c1)nc(NC(=O)c1ccc(-c3cn[nH]c3)s1)n2CC(C)(C)O)C(C)(C)C` (stereo not given): the viability (% of control) turned out to be 1.7%. Under `CC(=O)Nc1sc2c(c1-c1nc3ccccc3s1)CNC2` stands 4.93%; under `COc1cc2c(Oc3ccc4[nH]c(C)cc4c3F)ncnc2cc1OCCCN1CCCC1`, 1.51%; under `Cc1cc(Nc2cc(N3CCN(C)CC3)nc(Sc3ccc(NC(=O)C4CC4)cc3)n2)n[nH]1`, 19.5%. Under `CC(C)(C)OC(=O)Nc1ccc(-c2cc(C(=O)NCCCCCCC(=O)NO)no2)cc1` stands 2.43%. In the case of `C=CCn1c(=O)c2cnc(Nc3ccc(N4CCN(C)CC4)cc3)nc2n1-c1cccc(C(C)(C)O)n1`, the viability (% of control) amounted to 11.5%. As for `CCOc1cc2ncc(C#N)c(Nc3ccc(F)c(Cl)c3)c2cc1NC(=O)C=CCN(C)C`, the viability (% of control) is -0.0881%. With `CN1CC[C@@H](c2c(O)cc(O)c3c(=O)cc(-c4ccccc4Cl)oc23)[C@@H](O)C1`, the viability (% of control) is -0.0054%. Turning to `COc1cc(C(C)C)c2c(c1)S(=O)(=O)N(COc1cc(=O)n3cccc(OCCN4CCCCC4)c3n1)C2=O`, the viability (% of control) stood at 0.892%.

For the compound `Cc1ccc(C(=O)Nc2ccc(CN3CCN(C)CC3)c(C(F)(F)F)c2)cc1C#Cc1cnc2cccnn12`, the viability (% of control) was 1.83%.

On to `Cn1cncc1[C@@](N)(c1ccc(Cl)cc1)c1ccc2c(c1)c(-c1cccc(Cl)c1)cc(=O)n2C`, for which the viability (% of control) was determined as 1.01%. As for `Cn1c(=O)n(-c2ccc(C(C)(C)C#N)cc2)c2c3cc(-c4cnc5ccccc5c4)ccc3ncc21`, the viability (% of control) came out at 10.6%.

With `Nc1ccccc1NC(=O)c1ccc(CNC(=O)OCc2cccnc2)cc1`, the viability (% of control) worked out at 4.84%. With `Cn1c2cc(S(C)=O)sc2c2cnn(Cc3cccc(N)c3)c(=O)c21` (stereo not given), the viability (% of control) is 110%.

(Values after PubChem BioAssay (NCATS).)
